Laboratory results as given in PubChem BioAssay AID624309 (Sanford-Burnham Center for Chemical Genomics, 2012).
Out of some 2,000 compounds screened, about 260 (13%) were called active. Rule as the data show it: active = inhibition mostly above about 42% (no sharp cut-off); inactive = mostly below about 42%. Not all results are given here.

Test system: Nicotinate mononucleotide adenylyltransferase NadD (Staphylococcus aureus N315)
Test: inhibitors of S. aureus NadD, confirmation, biochemical, colorimetric, single concentration (AID 624309)
Details: purified S. aureus NadD, colorimetric enzyme assay; at 20 µM; active compounds read high

inhibition, inactive:
S=c1[nH]nc(-c2cccs2)n1/N=C/c1cn(-c2ccccc2)nc1-c1ccc(Cl)cc1 6.28%
Nc1[nH]c(=S)nc2nc(-c3ccccc3)c(-c3ccccc3)nc12 38.5%
Cc1ccc(Cc2cnc(NC(=O)/C(C#N)=C/c3ccc(-c4cccc([N+](=O)[O-])c4)o3)s2)cc1 5.75%
COc1ccc(-c2nc3cnccn3c2NC2CCCCC2)cc1-c1cccc(Cl)c1 18.8%
CCC(NC(=O)c1cc(COc2ccc(F)c(F)c2)on1)c1ccncc1 (stereo unspecified) 2.18%
COc1ccc(C2=NN(C(=O)CSc3nc(=O)n4ccc(C)cc4n3)C(c3ccc(C)cc3)C2)cc1 (stereo unspecified) 18.2%
O=C(N/N=C/c1ccc(Cl)cc1)c1nc2ccc([N+](=O)[O-])cc2c(=O)[nH]1 9.54%
Cc1ccc(Nc2nc(-c3sc(NC(=O)c4ccccc4)nc3C)cs2)cc1 38.5%
Cc1ccc(N2C(=O)C3N=NN(CC(=O)N4N=C(c5cccc6ccccc56)CC4c4ccccc4)C3C2=O)cc1 (stereo unspecified) 33.1%
COc1ccc([N+](=O)[O-])cc1NC(=O)CC1SC(=Nc2cccc(C)c2C)N(/N=C(\C)c2ccc(C)cc2)C1=O (stereo unspecified) -2.98%
CCCn1c(C(C)Nc2nc(-c3ccc(C)cc3)cs2)nc2cc(Cl)c(N3CCCCC3)cc21 (stereo unspecified) 0.81%
Cc1cc(C(=O)CSc2nc(N)cc(=O)[nH]2)c(C)n1CCc1ccc(Cl)cc1 21.5%
COc1ccc(-n2c(SCC(=O)Nc3sc4c(c3C#N)CCCC4)nnc2-c2ccc(O)cc2)cc1 6.59%
COc1ccccc1/C=C/C=N/n1c(-c2ccc(Cl)cc2Cl)n[nH]c1=S 17.4%
COc1cccc(OCc2cc(/C=N/NC(=O)c3nc(Cl)c(Cl)c(N)c3Cl)ccc2OC)c1 25.3%
Cc1ccc(Cn2c(C)nc3c(c2=O)c2nc4ccccc4nc2n3Cc2ccco2)cc1 11.8%
COc1ccc(NS(=O)(=O)c2cc(NC(=O)CC(=O)c3ccc([N+](=O)[O-])cc3)ccc2C)cc1 28.1%
O=C(COc1ccc([N+](=O)[O-])cc1)Nc1ccc(N2CCCC2)cc1 -0.14%
Cc1nn(-c2ccccc2)c(C)c1/C=N/NC(=O)CSc1nc2ccccc2c(=O)n1-c1ccccc1 8.17%
O=C(NCC(=O)N1CCN(c2ccccc2O)CC1)c1ccc2ccccc2c1 34.8%
COc1ccc(Cl)cc1C(=O)NNC(=S)NC(=O)/C=C/c1ccco1 -2.56%
COCCCn1c(=O)/c(=C/c2ccccc2OC(C)C)s/c1=C(\C#N)C(=O)Nc1ccc(C(=O)O)cc1 12.9%
COc1ccc(C(=O)/C=C/c2ccc(-c3ccccc3)cc2)cc1CSCC(=O)O 46.5%
Cc1noc(/C=C/c2ccco2)c1S(=O)(=O)N1CCC(C(=O)N2CCc3ccccc32)CC1 4.7%
Cc1ccc(C(=O)COC(=O)c2cccc(N3C(=O)c4c(C)nc5ccccc5c4C3=O)c2)cc1C 0.6%
CCOC(=O)C1=C(C)Nc2sc(C(=O)c3ccc(Br)cc3)c(N)c2C1c1ccc(C(=O)OC)cc1 (stereo unspecified) 8.7%

inhibition, active:
Cc1cc(C)c2nc(-c3cccnc3)cc(C(=O)Nc3ccc(S(=O)(=O)Nc4onc(C)c4C)cc3)c2c1 64%
NC(CSC(c1ccccc1)(c1ccccc1)c1ccc(-c2ccccc2)cc1)C(=O)O (stereo unspecified) 54.7%
CC1(OC(=O)C2CCCC2)C(=O)C=C2C=C(c3ccc(C#N)cc3)OC=C2C1=O (stereo unspecified) 73.5%
NS(=O)(=O)c1ccc(NC(=O)COC(=O)c2c3c(nc4ccccc24)/C(=C\c2ccc4c(c2)OCO4)CCC3)cc1 74.4%
CCOC(=O)c1ccccc1N1C(=O)C2Sc3[nH]c(=O)sc3C(/C=C/c3ccccc3)C2C1=O (stereo unspecified) 57.6%
